MARV entry inh = qHTS for inhibitors of binding or entry into cells for Marburg Virus; Marburg virus pseudotyped entry inhibition, cell reporter; Potency, µM (series often up to 37.8 µM), inactives show at the highest dose activity change, negative = inhibition, most hits filed as inhibitors; hit rate 1.8% among 300,000; calls by dose curve; tested in HEK293 cells; note: potency is the fitted concentration of half-maximal effect; % is set by controls: 0 for no effect and ±100 for the full control effect
Shiga toxin inh = A qHTS for Small Molecule Inhibitors of Shiga Toxin. AID 2315, 2010. Vero cells, Shiga toxin protein synthesis inhibition reporter. hit rate 9.2% among 290,000. inhibition, % at 38.7 µM; in the data active = inhibition mostly above about 28%, no sharp cut-off; inactive = mostly below about 43%; note: 0% is about no effect
Lassa entry inh = qHTS for Inhibitors of binding or entry into cells for Lassa Virus; AID 540256, 2011; Lassa virus pseudotype entry inhibition, cell reporter; Potency, µM (titrated, usually from 37.9 µM), inactives show top-dose activity change, negative = inhibition, actives largely listed as inhibitors; hit rate 1.2% among 300,000; calls by dose curve; tested in HEK293 cells; note: potency is the fitted concentration of half-maximal effect; % is set by controls: 0 for no effect and ±100 for the full control effect; nearly all actives have a fitted effect of over 50% in size
CHX counter = Cycloheximide Counterscreen for Small Molecule Inhibitors of Shiga Toxin; cell reporter, cycloheximide protein synthesis inhibition counterscreen; max response, %; hit rate 12% among 300,000; AID 2314, 2010; in the data active = max response mostly above about 13%, no sharp cut-off; inactive = mostly below about 14%; note: read at 38.3 µM for the half of the compounds with a filed dose; 0% is about no effect
* marks the source's active call; other numbers are inactive results; i = inactive; ? = inconclusive; / = no result given; + = active, no number; [ ] = remark or other dose. An excerpt weighted towards active compounds, which were near 12% of everything screened.

SMILES	MARV entry inh	Shiga toxin inh	Lassa entry inh	CHX counter
COc1ccc(-c2nc3sc(CCNS(=O)(=O)c4ccccc4)c(C)n3n2)cc1	/	/	-30%[46.1 µM]	/
Cc1c(C(=O)OC2CCCCC2)[nH]c2c1C(=O)CC(C)(C)C2	14%[46.1 µM]	61	0%	12
CCOc1ccc(C2=C(C(C)=O)Sc3nnc(C)n3N2C(C)=O)cc1	/	45	?	20*
CCOC(=O)c1nc(NCCc2ccccc2)sc1C	/	133*	/	53*
COc1ccccc1Nc1nc(-c2sc(NC(=O)c3ccccc3)nc2C)cs1	0%	26	/	9
NCCCC[C@H](NC(=O)CNC(=O)[C@@H]1CCCN1C(=O)[C@H](Cc1ccc(O)cc1)NC(=O)CN)C(=O)N[C@@H](Cc1ccccc1)C(=O)O	/	-7	/	-7
Cc1nc2oc3ccccc3c(=O)c2cc1C(=O)O	9%[46.1 µM]	17	20%[46.1 µM]	1
CN(C)C(=O)Oc1ccc(C(=O)c2ccccc2)cc1	1%	42*	22%	40*
CSc1ccc(/C=N/n2c(C)nc3ccccc3c2=O)cc1	/	30	/	23*
CCC1CCCCN1S(=O)(=O)c1ccc(NC(=O)c2nc(S(C)(=O)=O)ncc2Cl)cc1 (stereo unspecified)	8.9µM*	-20	?	-7
Cc1cc(NC(NC(=O)c2ccco2)(C(F)(F)F)C(F)(F)F)no1	1%	-1	-5%	13
CCOc1ccc(C(=O)N/N=C/c2ccc(SC)cc2)cc1	7%	0	2.8µM*	-2
Cc1cc(N[C@@H](CC(C)C)C(=O)O)nc(Cc2ccccc2)n1	22%	/	/	/
COc1cc(/C=N/NC(N)=O)c(Br)cc1OCC(=O)Nc1ccccc1C	11µM*	1	?	-4
O=C(NC1CC1)C1=C[C@H](c2ccc3c(c2)OCO3)C[C@H](OCc2ccc(CO)cc2)O1	/	-4	/	2
O=C(Nc1ccc(-c2nc3ccccc3s2)c(OC(=O)c2ccccc2)c1)c1ccccc1	?	26	?	30*
CCN(CC)S(=O)(=O)c1cc(NC(=O)c2cc([N+](=O)[O-])ccc2N2CCOCC2)ccc1C	18µM*	-12	?	-3
COc1ccccc1-c1ccc(SCC(=O)N2CCOCC2)nn1	?	4	-7%	9
Cc1ccc(C(C(=O)NC2CCCCC2)N(Cc2cccnc2)C(=O)C2COc3ccccc3O2)o1 (stereo unspecified)	?	9	-29%	13
Cc1noc(C)c1C(=O)OCC(=O)Nc1c(F)cccc1F	4%	7	-8%	8
O=C1OC(/C=C/c2ccc(Cl)cc2)=NC/1=C/c1ccco1	12%	-29	12%	24*
COCCOC(=O)c1c(C)oc2ccc(OS(C)(=O)=O)cc12	/	18	/	21*
Cc1ccc2sc(-c3ccc(NC(=O)CCN4C(=O)c5ccccc5C4=O)cc3)nc2c1	1%	85*	/	50*
C/C(=N\Nc1cccc2cccnc12)c1ccccn1	?	30	?	32
S=C(N/N=C/c1ccc2c(c1)OCO2)NC1CC2CCC1C2 (stereo unspecified)	?	63*	?	35*
SMILES	MARV entry inh	Shiga toxin inh	Lassa entry inh	CHX counter
Cc1ccc(CCNS(=O)(=O)c2ccc3c(c2)NC(=O)CCS3)cc1	/	-9	/	-3
Cc1cccc(-c2nc3c(cnn3-c3ccccc3)c(=O)n2-c2ccc(Cl)cc2)c1	/	/	-7%[46.1 µM]	/
COc1ccc(C(=O)C[n+]2ccc3ccccc3c2C)cc1	7%[46.1 µM]	94*	13%	45*
Cc1cccc(-n2ncc3c(NCCCN4CCCC4=O)ncnc32)c1	6%	77*	-25%	58*
COCOc1ccc(Br)cc1C(=O)C=Cc1ccc2c(c1)OCO2	6%[14.2 µM]	/	/	/
O=C(Nc1ccc(N2CCCCC2)cc1)c1ccccn1	0.46µM*	-21	0.52µM*	-8
O=C(Nc1ccc(Cl)c([N+](=O)[O-])c1)c1ccco1	/	33	/	20*
Cc1cnc(NC(=O)c2ccco2)s1	?	125*	-19%	34*
O=C(c1cc(-c2ccccn2)nc2ccccc12)N1CCN(c2ncccn2)CC1	0%	-10	5%	3
CC[C@@]1(c2cccc(C)c2)C(=O)N(C(=O)OC)N1C(=O)OC	/	3	/	6
N#Cc1c(/N=C/c2ccc(O)cc2O)sc2c1C1CCN2CC1	18%	17	-2%	9.9*
O=c1nc(-c2ccccc2)c2ccccc2[nH]1	-5%	-1	1%	2
COc1cc(CNCc2ccccn2)ccc1OCc1ccccc1Cl	?	33	-18%	13*
CSc1ccccc1NC(=O)COc1ccc(Cl)cc1Cl	?	43*	19%	17*
COc1ccc(NC(=O)COc2ccc(Br)cc2)c(OC)c1	/	30*	/	13*
CCOC(=O)c1c(/N=C/C2=C(O)CC(C)(C)CC2=O)sc(C(C)=O)c1C	?	57*	-21%[46.1 µM]	23*
COc1cc2ccccc2cc1C(=O)Nc1cc(C)ccn1	?	104*	-4%[46.1 µM]	42*
Cc1ccc(C(=O)N2CCOCC2)c(F)c1F	/	17	/	11
COc1ccc2cc(C(=O)C3CCCN(C(=O)C4=NN(C)C(=O)CC4)C3)ccc2c1 (stereo unspecified)	/	3	/	20*
COc1ccc2cc(CO)c(Cl)nc2c1	6%	2	0%	14
Cc1ccc(NC(=O)Cc2nc(CCl)cs2)cc1	2%	9	9%	-3
c1ccc(Cn2c(-c3ccco3)nc3nc4ccccc4nc32)cc1	?	60	?	28*
O=C(CC(c1ccccc1)c1ccccc1)NCC1CCCO1 (stereo unspecified)	18%	-16	-1%	-3
COc1ccc(OC)c(/C=C2\SC(N3CCCCC3)=NC2=O)c1	?	19	16%[46.1 µM]	10
CCN1CCN(C(=O)NC2CC(=O)N(c3ccc(OC)cc3)C2)CC1 (stereo unspecified)	?	-2	6%[46.1 µM]	-1
SMILES	MARV entry inh	Shiga toxin inh	Lassa entry inh	CHX counter
Cc1ccc(-n2nc3c(N4CCCC(C(=O)NCc5ccc(Cl)cc5)C4)nnc(C)c3c2C)cc1 (stereo unspecified)	/	/	9%[46.1 µM]	/
Cc1nnc(N2CCC(C(=O)N3CCCCCC3)CC2)c2nn(-c3ccc(Cl)cc3)c(C)c12	/	-10	/	-9
C(=N\n1cnnc1)/c1nc2ccccc2[nH]1	3%	-7	30%	-3
O=C(Nc1ccc(Cl)cc1)c1ccc2c(c1)OCO2	?	49*	?	30*
COc1ccc(CC(=O)Nc2ccc(-c3noc(-c4ccccc4OC)n3)cc2)cc1	?	31	15%	27*
Cc1ccc2nc(-c3cccc(N)c3)[nH]c2c1	?	33*	?	17*
COc1ccccc1NC(=O)Cn1c(=O)n(-c2cccc(C)c2)c(=O)c2c1c1cc(C)ccc1n2C	/	/	5%[46.1 µM]	/
NC(=O)CC[C@H](NC(=O)c1ccc(F)cc1)C(=O)OCC(=O)NCc1ccc(F)cc1	7%[46.1 µM]	-12	-3%	-4
O=C(c1ccc(-c2ccccc2)cc1)N1CCN(c2nc3ccccc3o2)CC1	/	13	/	15*
CCC(=O)N1CCN(c2nc(-c3ccccc3)c3c(c2C#N)CCCC3)CC1	-20%	-18	?	-1
COc1cccc([C@H]2Oc3ccc(OC)cc3/C(=N\O[C@H](C)c3cn([C@H](CO)Cc4ccccc4)nn3)[C@@H]2O)c1	5%[14.2 µM]	/	/	/
C=C1C(=O)[C@@]23[C@H](O)C[C@@H]4C(C)(C)CC[C@H](O)[C@]4(C)[C@@H]2C[C@H](O)[C@@H]1[C@H]3O	21µM*	12	?	-1

Source: PubChem BioAssay (National Center for Advancing Translational Sciences (NCATS))
